Reference: publication PMC5540273 (PLoS ONE, 2017)

How the values were obtained:
Conditions in all cases: concentration: 1 μM, replicates: in singlicate; n = 1
[1] = tested on: JAK1(JH2domain-pseudokinase)
[2] = tested on: JAK2(JH1domain-catalytic)
[3] = tested on: JAK3(JH1domain-catalytic)
JNK1 = tested on: T1, JNK1
T1 construct: gene MAPK8

JNK2 = tested on: T2, JNK2
T2 construct: gene MAPK9

JNK3 = tested on: T3, JNK3
T3 construct: gene MAPK10

KIT-autoinhibited = tested on: KIT-autoinhibited
KIT = tested on: KIT
LATS1 = tested on: LATS1
LATS2 = tested on: LATS2
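Note: KINOMEscan kinase panel screen.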

Structure (SMILES)	%Inh [1] [%]	%Inh [2] [%]	%Inh [3] [%]	%Inh (JNK1) [%]	%Inh (JNK2) [%]	%Inh (JNK3) [%]	%Inh (KIT-autoinhibited) [%]	%Inh (KIT) [%]	%Inh (LATS1) [%]	%Inh (LATS2) [%]
CN(C)S(=O)(=O)c1cc(-c2ccc3nccc(-c4cccc(S(N)(=O)=O)c4)c3c2)cnc1N [GSK1669921]	12	24	0	17	0	0	0	21	0	14
O=C(Nc1cccc(-c2nn3ccccc3c2-c2ccnc(Nc3cccc(C(F)(F)F)c3)n2)c1)c1c(F)cccc1F [GSK292658]	0	26	0	3	0	0	0	94.6	0	6
Oc1cc(Nc2ccnc3cc(I)ccc23)ccc1F [GW552771]	0	7	0	32	43	28	0	70	0	0
Nc1ncc(-c2ccc3nccc(-c4ccncc4)c3c2)cc1S(=O)(=O)N1CCOCC1 [GSK1627798]	0	0	0	26	19	10	0	16	0	0
CNC(=O)c1ccccc1Nc1nc(Nc2ccc(N3CCOCC3)cc2)ncc1Cl.Cl [GSK1576028]	99.9	99	100	100	100	100	10	92.4	32	92.1
FC(F)(F)c1ccc(/C=C/c2cncnc2Nc2ccc3[nH]c(Cc4ccccc4)nc3c2)cc1 [GW709199]	2	65	0	0	0	0	0	0	19	0
Cl.c1ccc(-c2ccc3c(Nc4ccc5[nH]ccc5c4)ccnc3c2)nc1 [GW440138]	0	24	0	0	7	2	1	100	0	17
COc1cc(Nc2nccc(N3CCC(NC(=O)c4cc5ccccc5s4)C3)n2)cc(OC)c1OC (centres unmarked) [GSK1379760]	0	76	0	17	16	23	0	36	57	5
COC(=O)Nc1nc2ccc(Oc3ccc(NC(=O)Nc4cc(C(F)(F)F)ccc4F)cc3)cc2n1C.Cl [GW692089]	0	22	0	2	37	0	5	100	0	0
COc1cc2c(cc1OCCN1CCNCC1)ncc1c3ccc(C#N)cc3[nH]c21	45	64	85	13	0	0	55	70	0	42
CN(C)Cc1ccc(-c2ccc3c(Nc4ccc(Oc5ccccn5)cc4)ccnc3c2)o1 [GW567148]	0	18	0	19	4	0	0	92.8	0	0
